# An excerpt weighted towards active compounds, which were near 3.9% of everything screened.
# BoNT-A LC inh2: BoNT/A light chain protease inhibitors, primary screen, biochemical, flow cytometry, MLPCN library; Botulinum neurotoxin type A light chain protease (Clostridium botulinum A str. ATCC 3502); multiplex microsphere protease substrate cleavage; inhibition, % at 10 µM; 360,000 tested, 0.17% active; AID 588499, 2011; also: plate controls were buffer without enzyme for full effect and enzyme alone for no effect
# BoNT F protease: BoNT/F light chain protease inhibitors, primary screen, biochemical, flow cytometry, MLPCN library | Botulinum neurotoxin type F light chain protease (Clostridium botulinum) | Multiplex microsphere protease cleavage assay | inhibition, % at 10 µM | 360,000 tested, 0.22% active; in the data active = inhibition above about 35%, passing the limit was not always enough; inconclusive = no clear call, values can overlap the other calls; also: plate controls were buffer without enzyme for full effect and enzyme alone for no effect
# Bead autofluor: flagged as autofluorescent in microsphere protease counterscreen; compound autofluorescence counterscreen, microsphere flow cytometry; hits give high values; fluorescence intensity (test concentration not listed); 360,000 tested, 3.1% active; AID 624483; in the data active = fluorescence intensity above about 16000; inconclusive = no clear call, values can overlap the other calls
# Anthrax LF prot: Bacillus anthracis LF protease inhibitors, primary screen, biochemical, multiplex microsphere, MLPCN library | multiplex microsphere protease cleavage assay | Lethal factor (Bacillus anthracis), P15917 | AID 588501, 2011 | inhibition, % at 10 µM | 360,000 tested, 0.12% active; also: plate controls were buffer without enzyme for full effect and enzyme alone for no effect
# CCHFV vOTU inh: CCHFV vOTU protease inhibitors, primary screen, biochemical, Pep-AMC substrate, fluorescence; Crimean-Congo hemorrhagic fever virus L polyprotein viral ovarian tumor (vOTU) protease …; inhibition, % at 11.5 µM; 370,000 tested, 0.55% active; AID 651958, 2012; in the data active = inhibition above about 30%; also: 0% = vehicle wells with enzyme and 100% = no enzyme wells
# SARS 3CLpro inh: SARS-CoV 3CLpro protease inhibitors, primary screen, biochemical, quenched FRET; 290,000 tested, 0.14% active; recombinant SARS-CoV 3CLpro, quenched FRET peptide cleavage; Replicase polyprotein 1ab (Severe acute respiratory syndrome coronavirus), P0C6X7; inhibition, % at 6 µM; in the data active = inhibition above about 12%
# The depositor's hits bear a star; ? = inconclusive; nt = no result shown. Rule as the data show it, unless noted: active = inhibition above about 30%; inconclusive = no clear call, values can overlap the other calls; inactive = below that.
SMILES,BoNT-A LC inh2,BoNT F protease,Bead autofluor,Anthrax LF prot,CCHFV vOTU inh,SARS 3CLpro inh
O=C(Nc1ccccc1)OC1CCS(=O)(=O)C1 (centres undefined),-1.1,-8.9,9471,-0.4,-3.4,1.1
Cc1csc(Sc2ccc([N+](=O)[O-])cc2C(=O)OCC(=O)NC2CCCC(C)C2C)n1 (centres undefined),0.5,-0.2,16483*,-0.4,3.3,3.1
O=C(C=Cc1ccc(OCc2ccccc2)cc1)c1c(F)cccc1F,nt,nt,nt,nt,13.8,nt
O=C1C=C(NCC2CCCO2)C2(CCCCC2)O1 (centres undefined),2.5,2.2,19832*,-2.6,-3.5,-2.5
CCc1c(O)nc(SCc2ccccc2)n(C(C)CC)c1=O (centres undefined),-1.4,-1.3,21259*,0.5,nt,2.6
Cc1ccc(CNC(=O)OC(C)(C)C)c(/C=C/S(=O)(=O)NCc2ccc(F)cc2)c1,nt,nt,nt,nt,12.9,nt
O=C(Cc1ccccc1)Nc1nnc(-c2cccnc2)s1,nt,nt,nt,nt,0.9,nt
COc1ccc(Cl)cc1C(=O)O/N=C(\N)c1ccc(Cl)cc1,-0.7,-4.5,9176,-3.6,-7.8,4.8
C=CCN(CC(=O)NCc1ccccc1)C(=O)c1csnn1,-1.9,-1.0,24034*,0.5,-4.9,0.4
Cc1ccc(C2=CCN(C)C(=O)N2c2ccccc2)cc1,nt,nt,nt,nt,-0.1,nt
COCC(=O)Nc1nc(-c2ccccc2)c(C)s1,-1.4,-1.5,19856*,-0.8,11.8,4.2
Cc1cc(C(=O)N2CCC3(CC2)OCCO3)cs1,?,-4.1,21544*,0.9,5.3,0.3
Cn1c(CO)c(-c2ccccc2)c2cc([N+](=O)[O-])ccc21,0.9,8.7,3878,2.8,12.9,2.4
COc1cc2[nH]c(=S)n(Cc3cccs3)c(=O)c2cc1OC,-0.7,-0.2,4424,-1.3,-6.5,-1.4
CC1CCN(C(=O)c2cc3c(=O)n4ccccc4nc3s2)CC1,2.5,7.5,5521,2.6,-112.7,-6.7
Cc1noc(C)c1CSc1nnc(C)c(=O)[nH]1,-1.3,0.1,8919,-12.6,13.6,1.2
COc1cc(C)ccc1C(=O)N1CCC(Oc2cccnc2)CC1,nt,nt,nt,nt,5.1,nt
O=C(OCc1cn(Cc2ccccc2F)nn1)N1CCOCC1,nt,nt,nt,nt,6.6,nt
COCc1cc(N2CCN(C(=O)OC(C)(C)C)C[C@H]2C)ccc1N1CCS(=O)(=O)CC1,nt,nt,nt,nt,-9.0,nt
CCCOc1ccc(-c2nn(-c3ccccc3)cc2/C=C2\SC(=S)N(C3CCS(=O)(=O)C3)C2=O)cc1 (centres undefined),49.0*,40.2*,5968,46.6*,5.5,5.5
COc1ccc2[nH]c3c(=O)n(CCCCC(=O)N4CCC(C(N)=O)CC4)c(=S)[nH]c3c2c1,?,1.0,20373*,2.5,nt,-3.6
O=c1[nH]c(=O)n(Cc2ccc(F)cc2)c(O)c1C=NCCCn1ccnc1,-0.6,-0.2,20628*,-6.3,10.7,3.6
Cc1ccccc1CS(=O)(=O)Cc1ccc(C(=O)Nc2cccc(C)c2C)o1,nt,nt,nt,nt,6.9,nt
O=C1N(Cc2cccc(Cl)c2)C[C@@H]2C[C@@H](c3cccc4cccnc34)N3CCC[C@@]123,2.1,0.6,24208*,-10.1,9.8,3.1
Cc1cccc(C)c1NC(=O)Cn1c(=O)n(CCCC(=O)NCc2ccco2)c(=O)c2sccc21,-6.5,-7.4,22217*,0.0,-16.9,-3.0
COCCNC(=O)C1CCCN(c2ncccn2)C1 (centres undefined),1.9,-0.2,21959*,-2.2,-1.6,1.1
CCOC(=O)CN(C(=O)Cn1nnc(-c2ccc(C)cc2)n1)C(CC)C(=O)NC1CCCC1 (centres undefined),0.3,-0.2,22718*,-6.5,16.9,4.6
COc1ccc(Oc2nnnn2-c2ccccc2)cc1,?,-4.5,22772*,-2.9,5.0,-0.2
CCN(CC(=O)Nc1ccc2c(c1)OCCO2)S(=O)(=O)c1ccc(C)cc1,-2.4,-3.7,17435*,2.4,21.0,7.2
Cc1ccc(S(=O)(=O)N(C)c2nonc2C)cc1,0.8,-0.7,19642*,0.6,9.3,-0.9
